# From PubChem BioAssay (Tox21)
# “And” between values parts separate entries of the source, which are not always exact repeats. Equal values may be shown once. Results filed as inconclusive are left out. The source made the active and inactive calls. Calls follow the shape of the dose curve; as a rule, active = well fitted activation curve with a large enough effect in the repeat runs; inconclusive = weak or mixed curves; inactive = flat fitted curve, though single readings scatter.
# Assay: A CellTox Green Cytotoxicity Assay to monitor cytotoxicity in HEK293 cells - 24 hour (AID 1224875); also: nearly all actives have a fitted effect of over 45% in size
# Conditions: CellTox Green fluorescence; series mostly up to 76.8 µM; activity change: at the top concentration
# From the text: National Center for Advancing Translational Sciences [NCATS]
# NIH Chemical Genomics Center [NCGC]
# U.S. Environmental Protection Agency [EPA]
# National Institutes of Environmental Health Sciences [NIEHS]
# National Toxicology Program [NTP]
# Cell-based models are critical for drug discovery. Determining the natural cytotoxic effects resulting from test compounds is an essential research activity. A CellTox Green Cytotoxicity Assay to monitor cytotoxicity in real time of continues cell culture during 40 hours of the compound treatment was used to screen Tox21 10K library compounds in Hek293 cells. CellTox Green Cytotoxicity Assay is a nonlytic, homogeneous, biofluorescent method to measure cytotoxicity in cell culture after experimental manipulation. The assay system uses a proprietary asymmetric cyanine dye that is excluded from viable cells but preferentially stains the dead cell's DNA. […] Viable cells produce no appreciable increases in fluorescence. Therefore, the fluorescence signal produced by the binding interaction with dead cell DNA is proportional to cytotoxicity.
# The mixture of Hek293 cell suspension and reagents were dispensed at 600cells/6 ul/well in 1536-well tissue culture treated black solid bottom plates using a Multidrop dispenser. After the assay plates were incubated at a 37 C/5% CO2 incubator for 5 hours, 23 nL of compounds dissolved in DMSO, positive and negative controls was transferred to the assay plate by a pintool work station. The plates were incubated at 37 C for 40 hours. The fluorescence intensity were measured at 0h, 8h, 16h, 24h, 32h and 40h time points using ViewLux plate reader during compound treatment.
# % is scaled to controls: 0 for no effect and ±100 for the full control effect; potency is read from the fitted curve at half-maximal effect.
Compound,activity change,Potency
CCCCC1C(=O)NC(=O)N(C2CCCCC2)C1=O (stereo not given),"-0.649% [at 35.3 µM, stronger effect = higher value] (inactive)",
Cc1nc2ccccc2c(=O)n1-c1ccccc1Cl,-25% (inactive),
c1ccc2sc(SNC3CCCCC3)nc2c1,,inactive
CN[C@@H](C)[C@H](O)c1ccccc1,"0.842% [at 35.3 µM, stronger effect = higher value] (inactive)",
CCC(C)(C)c1ccc(O)c(C(C)(C)CC)c1,,43.2 µM (active) and 17.4 µM (active)
CCCCCCCCCCCCN(C)C,-8.85% (inactive),
C[C@H]1[C@@H]2Cc3ccc(O)cc3[C@@]1(C)CCN2C,"-5.92% [at 200 µM, stronger effect = higher value] (inactive)",
CC(O)CN1CCN(CC(=O)[O-])CCN(CC(=O)[O-])CCN(CC(=O)[O-])CC1.[Gd+3] (stereo not given),"-1.07% [at 35.3 µM, stronger effect = higher value] (inactive)",
CC(C)[C@@H](C(=O)O[C@@H](C#N)c1cccc(Oc2ccccc2)c1)c1ccc(Cl)cc1,,inactive
CCOP(=S)(OCC)SCSc1cc(Cl)ccc1Cl,1.31% (inactive),
C#C[C@]1(O)CC[C@H]2[C@@H]3CCC4=CC(=O)CCC4=C3C=C[C@@]21CC,"1.52% [at 35.3 µM, stronger effect = higher value] (inactive)",
COCc1cnc(C2=NC(C)(C(C)C)C(=O)N2)c(C(=O)O)c1 (stereo not given),-10.3% (inactive),
C=C(C)C(=O)OCCCCOC(=O)C(=C)C,-1.66% (inactive),
C[N+](C)(C)CC1CO1 (stereo not given),2.34% (inactive),
CCOC(=O)c1cncn1C(C)c1ccccc1 (stereo not given),"1.07% [at 35.3 µM, stronger effect = higher value] (inactive)",
CCCCCCCCn1sccc1=O,,55.1 µM (active) and 40.8 µM (active)
C[C@]12CC[C@H]3[C@@H](CCC4=CC(=O)CC[C@@H]43)[C@@H]1CC[C@@H]2OC(=O)CCc1ccccc1,"20.8% [at 35.3 µM, stronger effect = higher value] (inactive)",
C1CCNCC1,10.9% (inactive),
O=C(O)C(O)C(O)C(=O)O (stereo not given),2.47% (inactive),
CC(C)(C)NCC(O)c1ccccc1Cl (stereo not given),"4.71% [at 35.3 µM, stronger effect = higher value] (inactive)",

Compound,activity change,Potency
CC(C)(C#N)C(C)(C)C#N,-22.1% (inactive),
CC(C)(C)NCC(O)c1cc(Cl)c(N)c(C(F)(F)F)c1 (stereo not given),"5.16% [at 35.3 µM, stronger effect = higher value] (inactive)",
O=C([O-])c1ccccn1.O=C([O-])c1ccccn1.O=C([O-])c1ccccn1.[Cr+3],13.9% (inactive),
CCSCc1ccccc1OC(=O)NC,-4.16% (inactive),
CCCC1CCCCN1 (stereo not given),"2.31% [at 35.3 µM, stronger effect = higher value] (inactive)",
CCCSP(=S)(OCC)Oc1ccc(SC)cc1 (stereo not given),2.74% (inactive),
CCCCCBr,-29.5% (inactive),
Cc1ccc(N)c(C)c1,,inactive
CC(=O)NNc1ccccc1,-0.887% (inactive),
COc1cc(C[C@@H](C)N)c(OC)cc1Br,-4.49% (inactive),
CC(C)(c1ccccc1)c1cc(-n2nc3ccccc3n2)c(O)c(C(C)(C)c2ccccc2)c1,"-2.23% [at 35.3 µM, stronger effect = higher value] (inactive)",
C[N+]1(CCC(C(N)=O)(c2ccccc2)c2ccccc2)CCCCC1,"-27.2% [at 35.3 µM, stronger effect = higher value] (inactive)",
Cc1nnc(-c2ccccc2)c(=O)n1N,-11.3% (inactive),
NC(=O)CF,1.89% (inactive),
FC(Cl)(Cl)C(F)(Cl)Cl,-5.11% (inactive),
CN(C1CCCCC1)C1CCCCC1,6.62% (inactive),
OCCCl,0.923% (inactive),
Cc1nc(N(C)C)nc(OC(=O)N(C)C)c1C,-10% (inactive),
NCCc1cc(O)c(O)cc1O,"-4.96% [at 35.3 µM, stronger effect = higher value] (inactive)",
CC(Cl)C(=O)O (stereo not given),1.12% (inactive),
